Inconclusive results are not listed. Entries that show only a call come without a potency. Activity calls are given as the source filed them. Calls follow the shape of the dose curve; as a rule, active = well fitted inhibition curve with a large enough effect in the repeat runs; inconclusive = weak or mixed curves; inactive = flat fitted curve, though single readings scatter.
assay: qHTS assay to identify small molecule HDAC inhibitors (AID 1259364); details: HCT-116 HDAC-Glo I/II luminescence, 2 h; series mostly up to 92.4 µM; also: nearly all actives have a fitted effect of over 45% in size; as to activity change, negative = inhibition: top concentration of the series differs between compounds
Excerpt: U.S. Tox21 Program National Center for Advancing Translational Sciences [NCATS] NIH Chemical Genomics Center [NCGC] U.S. Environmental Protection Agency [EPA] National Institutes of Environmental Health Sciences [NIEHS] National Toxicology Program [NTP] U.S. Food and Drug Administration [FDA] Tox21 Assay Overview: Histone deacetylases (HDACs) are a group of epigenetic enzymes that regulate gene expression by histone deacetylation. HDACs are capable of introducing epigenetic modifications and such aberrations contribute to the onset and progression of several human diseases, thus making HDACs a popular therapeutic target. For identifying endogenous class I/II HDAC inhibitors a homogenous, luminogenic HDAC I/II cell based assay was used to measure the relative activity of class I and II HDACs from cells. Wild type HCT-116 cells were used to screen Tox21 libraries for identifying class I/II HDAC inhibitors.
Tox21 Assay Protocol Summary: HCT-116 cells were dispensed at 1,500 per well in 5uL of culture medium into white solid bottom 1536-well plates (Greiner Bio-One, Monroe, NC) using a Multidrop Combi (Thermo Scientific, Waltham, MA) dispenser. The assay plates were incubated at 37 C and 5% CO2 for an overnight, and then 23nL of compounds dissolved in DMSO and positive control were transferred using a Pintool station (Wako, San Diego, CA). The assay plates were incubated at 37C and 5% CO2 for 2hr. After compound treatment, 4uL of HDAC-Glo reagent (Promega Corporation, Madison, WI) was added to each well of the assay plates using Flying Reagent Dispenser (FRD, Aurora Discovery, San Diego, CA) and incubated the assay plates at room temperature for 30min. The luminescence signal was quantified using a ViewLux plate reader (Perkin Elmer, Shelton, CT).
Potency is read from the fitted curve at half-maximal effect.

Row | SMILES | Potency | activity change, negative = inhibition
1 | CC(CN1CC(=O)NC(=O)C1)N1CC(=O)NC(=O)C1 (stereo not given) | inactive | –
2 | CCCC(C)C(O)CC (stereo not given) | inactive | –
3 | O=CN1CCCCC1 | inactive | –
4 | CCC(C)(C)C | inactive | –
5 | CN1C(CCl)Nc2cc(Cl)c(S(N)(=O)=O)cc2S1(=O)=O (stereo not given) | inactive | –
6 | C=CCCCCCCCCCCCCCC | – | 0.0889% [at 19 µM] (inactive)
7 | C/C(Cl)=C/CCl | inactive | –
8 | C[C@H]1COc2c(C3(N)CC3)c(F)cc3c(=O)c(C(=O)O)cn1c23 | inactive | –
9 | CCCCNCC | inactive | –
10 | CC(C)(O)c1ccc(C(C)(C)O)cc1 | inactive | –
11 | CCO/C=C1\N=C(c2ccccc2)OC1=O | inactive | –
12 | CO/N=C(\C(=O)O)c1csc(NC(=O)CCl)n1 | inactive | –
13 | CCCCCCCOC(C)=O | inactive | –
14 | CNC(C)=O | inactive | –
15 | Cc1ccc2cccnc2c1 | inactive | –
16 | CC(=O)c1c(C)cc(C(C)(C)C)cc1C | inactive | –
17 | CCc1ccc(CC)cc1 | inactive | –
18 | O=C(O)Cc1ccccc1Oc1ccc(Cl)cc1Cl | inactive | –
19 | CCCc1ccc(O)c(OC)c1 | inactive | –
20 | NCC1CCC(C(=O)Oc2ccc(CCC(=O)O)cc2)CC1 (stereo not given) | 8.41 µM (active) | –

Row | SMILES | Potency | activity change, negative = inhibition
21 | CCCCN1C(=O)c2ccccc2C1=O | inactive | –
22 | CN(C)c1ccncc1 | inactive | –
23 | CC1(C)S[C@@H]2[C@H](NC(=O)Cc3ccccc3)C(=O)N2[C@H]1C(=O)O (tested in a mixture with another compound) | inactive | –
24 | O=c1c(O)c(O)c1=O | inactive | –
25 | O=S(=O)(O)c1ccc(Cl)cc1 | inactive | –
26 | CC(C)C[P+](C)(CC(C)C)CC(C)C | inactive | –
27 | BrCCOc1ccccc1 | inactive | –
28 | C/C=C(\C)C=O | inactive | –
29 | CC1(C)CC(N)CC(C)(C)N1 | inactive | –
30 | CCCCCCCCCCCC(C)=O | inactive | –
31 | CCCc1ncc(C(=O)O)s1 | inactive | –
32 | O=Cc1ccccc1S(=O)(=O)O | inactive | –
33 | Cc1cc(C)c(N)c(Cl)c1 | inactive | –
34 | N=C(N)S(=O)O | inactive | –
35 | O=C(O)COc1ccc2ccccc2c1 | inactive | –
36 | COc1cc(OC)cc(OC)c1 | inactive | –
37 | COC(=O)N/N=C/c1c[n+]([O-])c2ccccc2[n+]1[O-] | inactive | –
38 | C=CCCCCCCCCOC(C)=O | inactive | –
39 | Cc1ccccc1OCC(=O)O | inactive | –
40 | CC1(C)C(=O)C(C)(C)C1=O | inactive | –

Reference: PubChem BioAssay (Tox21)
